From the supplement of paper PMC6555819

Experiments:
Test in all cases: PBM binding z-score (relative to random genomic background probes); higher = stronger binding; sequences stand for … in GC…GCGATTGACAGCGTAGAATGAAGG
[1] = tested on: RARb homodimer (NR concentration 270 nM)
Procedure, shortened: (§1)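 The probes on custom Agilent 4×180K protein-binding microarrays were double-stranded, with 34-nt variable regions bearing direct-repeat seeds, single-nucleotide variants, half-site ablations and random human genomic background sequences. Incubation lasted 1 h with ligand-free nuclear receptor dimers in PBS pH 7.4, 2% milk, 0.02% Triton X-100, 1 mM DTT, 0.2 mg/mL BSA and 0.4 mg/ml salmon testes DNA. Antibodies against each partner (one per run) detected bound dimers, and fluorescence scans were regression-normalized. Binding z-scores take the random background probes as reference.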

[2] = tested on: RARg:RXRa (NR concentration 270 nM, RXRa partner concentration 90 nM)
Procedure, shortened: as §1

[3] = tested on: RARg homodimer (NR concentration 270 nM)
Procedure, shortened: as §1

[4] = tested on: RXRa DBDmut IVT, anti-RXR (DBD mutation: RXRa K156A/R161A, NR concentration 90 nM)
Procedure, shortened: as §1

[5] = tested on: RXRa homodimer (NR concentration 180 nM)
Procedure, shortened: as §1

[6] = tested on: THRa:RXRa (NR concentration 90 nM, RXRa partner concentration 90 nM)
Procedure, shortened: as §1

[7] = tested on: THRa homodimer (NR concentration 90 nM)
Procedure, shortened: as §1

[8] = tested on: VDR homodimer (NR concentration 270 nM)
Procedure, shortened: as §1

Sequence | PBM binding z-score [1] | PBM binding z-score [2] | PBM binding z-score [3] | PBM binding z-score [4] | PBM binding z-score [5] | PBM binding z-score [6] | PBM binding z-score [7] | PBM binding z-score [8]
TTACCAAGGTGGGCTGAGGTCGTTGATCCAACTC | 1.04 | 0.249 | -0.257 | 0.273 | 0.833 | 3.77 | 1.5 | 2.06
CCTTACGGGTCTCTGACAGGTTATAGCATTTGGA | -0.0333 | 0.29 | 0.275 | 0.321 | 0.277 | 0.0789 | -0.175 | -0.188
TCTATTAGTTCATTAGGGCAACCGAAACAGCGGA | 2.52 | 2.4 | 2.37 | 3.46 | 1.12 | 1.45 | 0.899 | 3
CCGAGTAGGTTATTGGGCATTCAGGCAACGGTGA | 0.361 | 0.0352 | 0.187 | 0.421 | 0.183 | 0.0204 | 0.103 | 0.256
AGAATGAGGTTACGATCAGGGAAACAGAATACAT | 1.15 | 2.31 | 1.83 | 0.839 | 2.77 | 2.99 | 0.967 | 0.356
GCGTACGGGTCAAAGGTTATAGCATGAATAGAAT | 3.14 | 6.99 | 4.57 | 1.83 | 9.61 | 3.78 | -0.479 | 1.08
ATCTCTAGGTAAGACTAAGTTCAGTGAAGAACGC | 1.85 | 0.933 | 0.697 | 0.96 | 0.46 | 1.34 | 0.876 | 2.25
